Several values for one entry are separate records, joined by “and”; a condition that tells them apart may be missing. Equal entries are not always repeated. In all, about 5,500 compounds went through this assay and about 2,000 (36%) were called active. Roughly 18% stayed inconclusive and do not appear here. Rule as the data show it: active = normalized growth mostly below about 0.91 (no sharp cut-off); inconclusive = no clear call, values can overlap the other calls; inactive = mostly above about 0.92. The list shows a part of the results.
Assay: chemical genetic growth profiling, strain panel (AID 1159580);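 also: tested at 20 µM; growth read once vehicle control cultures reached saturation at 30 °C; 1 = growth at the plate median or of vehicle wells; lower values mean less growth of the strain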
Conditions: growth OD

Measured: normalized growth

Cc1cccc(C)c1OCC(C)N (stereo not drawn)
inactive: S. cerevisiae deletion strains, locus YKL009W, strain mrt4, hits give low values 0.972 | S. cerevisiae deletion strains, locus YKL068W, hits give low values 0.982 | S. cerevisiae deletion strains, locus YKL085W, strain MDH1 (second series), hits give low values 1.04 | S. cerevisiae deletion strains, locus YKL085W, strain MDH1, hits give low values 1.04 | S. cerevisiae deletion strains, locus YKL160W, strain elf1, hits give low values 1 | S. cerevisiae deletion strains, locus YKL190W, strain CNB1, hits give low values 0.996 | S. cerevisiae deletion strains, locus YKR001C, strain vps1, hits give low values 0.99 | S. cerevisiae deletion strains, locus YKR026C, strain gcn3, hits give low values 0.999 | S. cerevisiae deletion strains, locus YKR091W, strain srl3, hits give low values 1.01 | S. cerevisiae deletion strains, locus YLL001W, strain dnm1, hits give low values 1.02 | S. cerevisiae deletion strains, locus YLL026W, hits give low values 1.02 | S. cerevisiae deletion strains, locus YLL041C, strain sdh2, hits give low values 1.01 | S. cerevisiae deletion strains, locus YLR027C, strain aat2, hits give low values 1.01 | S. cerevisiae deletion strains, locus YLR039C, strain RIC1, hits give low values 1.02 | S. cerevisiae deletion strains, locus YLR058C, strain SHM2, hits give low values 0.998 | S. cerevisiae deletion strains, locus YLR102C, strain apc9, hits give low values 0.989 | S. cerevisiae deletion strains, locus YLR113W, strain HOG1, hits give low values 0.987 | S. cerevisiae deletion strains, locus YLR221C, strain rsa3, hits give low values 1 | S. cerevisiae deletion strains, locus YLR258W, strain gsy2, hits give low values 1.01 | S. cerevisiae deletion strains, locus YLR262C, strain YPT6 (second series), hits give low values 1.01 | S. cerevisiae deletion strains, locus YLR262C, strain YPT6, hits give low values 0.993 | S. cerevisiae deletion strains, locus YLR268W, strain sec22, hits give low values 0.993 | S. cerevisiae deletion strains, locus YLR320W, strain mms22, hits give low values 1.03 | S. cerevisiae deletion strains, locus YLR330W, strain CHS5, hits give low values 0.992 | S. cerevisiae deletion strains, locus YLR342W, strain FKS1 (second series), hits give low values 1.01 | S. cerevisiae deletion strains, locus YLR342W, strain FKS1, hits give low values 1.01 | S. cerevisiae deletion strains, locus YLR357W, strain rsc2, hits give low values 1.02 | S. cerevisiae deletion strains, locus YLR370C, strain arc18, hits give low values 1.01 | S. cerevisiae deletion strains, locus YLR371W, strain rom2, hits give low values 0.988 | S. cerevisiae deletion strains, locus YLR384C, strain iki3, hits give low values 1.01 | S. cerevisiae deletion strains, locus YLR418C, strain cdc73, hits give low values 1.03 | S. cerevisiae deletion strains, locus YML016C, strain PPZ1, hits give low values 0.995 | S. cerevisiae deletion strains, locus YML032C, strain rad52, hits give low values 1 | S. cerevisiae deletion strains, locus YML120C, strain ndi1, hits give low values 1 | S. cerevisiae deletion strains, locus YML124C, strain tub3, hits give low values 0.991 | S. cerevisiae deletion strains, locus YMR058W, strain fet3, hits give low values 1.02 | S. cerevisiae deletion strains, locus YMR078C, strain ctf18, hits give low values 0.986 | S. cerevisiae deletion strains, locus YMR125W, strain sto1, hits give low values 1.01 | S. cerevisiae deletion strains, locus YMR129W, hits give low values 0.994 | S. cerevisiae deletion strains, locus YMR205C, strain PFK2, hits give low values 1.03 | S. cerevisiae deletion strains, locus YMR223W, strain ubp8, hits give low values 1.01 | S. cerevisiae deletion strains, locus YMR231W, strain pep5, hits give low values 1.01 | S. cerevisiae deletion strains, locus YMR263W, strain SAP30, hits give low values 0.993 | S. cerevisiae deletion strains, locus YMR307W, strain GAS1, hits give low values 0.969 | S. cerevisiae deletion strains, locus YNL067W, strain RPL9B, hits give low values 1.01 | S. cerevisiae deletion strains, locus YNL071W, strain lat1, hits give low values 1.01 | S. cerevisiae deletion strains, locus YNL153C, strain GIM3, hits give low values 1.03 and 1 | S. cerevisiae deletion strains, locus YNL175C, strain NOP13, hits give low values 1 | S. cerevisiae deletion strains, locus YNL183C, strain NPR1, hits give low values 0.956 | S. cerevisiae deletion strains, locus YNL197C, strain WHI3, hits give low values 0.992 | S. cerevisiae deletion strains, locus YNL209W, strain ssb2, hits give low values 1.01 | S. cerevisiae deletion strains, locus YNL224C, strain SQS1, hits give low values 1 | S. cerevisiae deletion strains, locus YNL233W, strain BNI4, hits give low values 1.03 | S. cerevisiae deletion strains, locus YNL248C, strain rpa49, hits give low values 0.991 | S. cerevisiae deletion strains, locus YNL250W, strain rad50, hits give low values 0.987 | S. cerevisiae deletion strains, locus YNL271C, strain bni1, hits give low values 0.985 | S. cerevisiae deletion strains, locus YNL298W, strain CLA4, hits give low values 0.986 | S. cerevisiae deletion strains, locus YNL307C, strain MCK1, hits give low values 1.02 | S. cerevisiae deletion strains, locus YNL322C, strain KRE1 (second series), hits give low values 1 | S. cerevisiae deletion strains, locus YNL322C, strain KRE1, hits give low values 0.991 | S. cerevisiae deletion strains, locus YNR049C, strain mso1, hits give low values 1 | S. cerevisiae deletion strains, locus YNR052C, strain pop2, hits give low values 0.977 | S. cerevisiae deletion strains, locus YOL006C, strain TOP1, hits give low values 1.11 | S. cerevisiae deletion strains, locus YOL012C, strain htz1 1.19 | S. cerevisiae deletion strains, locus YOL147C, strain pex11, hits give low values 0.99 | S. cerevisiae deletion strains, locus YOR001W, strain rrp6, hits give low values 0.994 | S. cerevisiae deletion strains, locus YOR061W, strain CKA2, hits give low values 0.998 | S. cerevisiae deletion strains, locus YOR069W, strain VPS5, hits give low values 0.988 | S. cerevisiae deletion strains, locus YOR070C, strain gyp1, hits give low values 0.997 | S. cerevisiae deletion strains, locus YOR080W, strain dia2, hits give low values 1.01 | S. cerevisiae deletion strains, locus YOR083W, strain WHI5 (second series), hits give low values 1 | S. cerevisiae deletion strains, locus YOR083W, strain WHI5, hits give low values 0.993 | S. cerevisiae deletion strains, locus YOR106W, strain vam3, hits give low values 1.01 | S. cerevisiae deletion strains, locus YOR136W, strain idh2, hits give low values 0.987 | S. cerevisiae deletion strains, locus YOR144C, strain elg1, hits give low values 0.991 | S. cerevisiae deletion strains, locus YOR184W, strain ser1, hits give low values 1.03 | S. cerevisiae deletion strains, locus YOR231W, strain MKK1, hits give low values 0.999 | S. cerevisiae deletion strains, locus YOR265W, strain rbl2, hits give low values 1.01 | S. cerevisiae deletion strains, locus YOR270C, strain vph1, hits give low values 1.05 | S. cerevisiae deletion strains, locus YOR290C, strain snf2, hits give low values 1 | S. cerevisiae deletion strains, locus YOR316C, strain cot1, hits give low values 0.977 | S. cerevisiae deletion strains, locus YPL051W, strain arl3, hits give low values 1 | S. cerevisiae deletion strains, locus YPL078C, strain atp4, hits give low values 1 | S. cerevisiae deletion strains, locus YPL106C, strain sse1, hits give low values 1.02 | S. cerevisiae deletion strains, locus YPL240C, strain hsp82, hits give low values 1.01 | S. cerevisiae deletion strains, locus YPL241C, strain CIN2, hits give low values 0.995 | S. cerevisiae deletion strains, locus YPL256C, strain CLN2, hits give low values 0.998 | S. cerevisiae deletion strains, locus YPR119W, strain clb2, hits give low values 0.993 | S. cerevisiae deletion strains, locus YPR141C, strain kar3, hits give low values 0.983 | S. cerevisiae deletion strains, locus YPR163C, strain tif3, hits give low values 0.981 | S. cerevisiae deletion strains, locus YPR167C, strain met16, hits give low values 0.978 | S. cerevisiae deletion strains, strain wtn01, hits give low values 0.983 | S. cerevisiae strains, strain wild type, hits give low values 0.997

Source: PubChem BioAssay AID1159580 (chemical genetic matrix, 2015)
